{
  "source": "PubChem BioAssay AID651956",
  "about": "(Broad Institute, 2012)",
  "note": "Results with a measured potency or affinity are listed apart. Inconclusive results are not listed. Active and inactive are the calls of the source.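 How the source made its calls: active means in every test run, a fitted half-maximal concentration for signal decrease at or below twice the highest tested concentration; inconclusive means runs disagree, flat 30 to 70% decrease, or poor fit; inactive means the rest.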",
  "data": [
    {"experiment": "activation of miR-122 Renilla sensor silencing – cell-based, Huh7 psiCHECK-miR122, Renilla luciferase, cherry-picked, dose response (AID 651956)", "conditions": "Huh7 psiCHECK-miR122 Renilla luciferase reporter, 48 h; series mostly up to 35 µM", "values": [
      {"smiles": "C[C@@H]1CN([C@@H](C)CO)S(=O)(=O)c2ccc(-c3ccccc3F)cc2O[C@@H]1CN(C)Cc1cccnc1", "outcome": "inactive"},
      {"smiles": "COc1ccc(CC(NC(C)=O)C(=O)N2CCN(C(=O)N(C(C)C)C(C)C)CC2)cc1", "note": "(stereo unspecified)", "outcome": "inactive"},
      {"smiles": "CCCNC(=O)C[C@H]1CC[C@@H]2[C@H](COc3ccc(NS(=O)(=O)c4ccccc4C)cc3C(=O)N2C)O1", "outcome": "inactive"},
      {"smiles": "O=C(Nc1ccc(F)cc1)N1C[C@H]2[C@@H](c3ccccc31)[C@H](CO)N2C(=O)c1ccncc1", "outcome": "inactive"},
      {"smiles": "COCC(=O)Nc1ccc2c(c1)C(=O)N(C)[C@@H]1CC[C@H](CC(=O)NCCCN(C)C)O[C@H]1CO2", "outcome": "inactive"},
      {"smiles": "CC(=O)N(C)C[C@@H]1[C@@H](c2ccc(-c3cccc(C#N)c3)cc2)[C@H](CO)N1C(C)=O", "outcome": "inactive"},
      {"smiles": "CCCCNc1cc(C)nc(NCc2ccccc2)n1", "outcome": "inactive"},
      {"smiles": "CN1C(=O)c2cc(NC(=O)Cc3ccccc3)ccc2OC[C@H]2O[C@@H](CC(=O)NCc3ccc(Cl)cc3)CC[C@@H]21", "outcome": "inactive"},
      {"smiles": "CCCNC(=O)Nc1ccc2c(c1)C(=O)N(C)[C@@H]1CC[C@H](CC(=O)NCC3CCCCC3)O[C@H]1CO2", "outcome": "inactive"},
      {"smiles": "CN[C@H]1C[C@H]2c3[nH]c4ccc(-c5ccc(OC)cc5)cc4c3CCN2C(=O)[C@H]1[C@H](C)O", "outcome": "inactive"},
      {"smiles": "C[C@H](CO)N1C[C@H](C)[C@H](CN(C)Cc2ccccc2)Oc2cc(/C=C/c3ccccc3)ccc2S1(=O)=O", "outcome": "inactive"},
      {"smiles": "CC(C)Oc1ccc(CNCCC2(C(C)C)CCOC(C)(C)C2)cc1", "note": "(stereo unspecified)", "outcome": "inactive"},
      {"smiles": "Cc1cnc(NC(=O)c2cc3c(C)nn(-c4ccccc4)c3s2)s1", "outcome": "inactive"},
      {"smiles": "CC(=O)N1[C@H](CN(C(=O)c2ccc(F)cc2)C(C)C)[C@H](c2ccccc2)[C@@H]1CO", "outcome": "inactive"},
      {"smiles": "CN1C(=O)c2cc(NC(=O)c3cccc(F)c3)ccc2OC[C@H]2O[C@H](CC(=O)N3CCc4ccccc4C3)CC[C@H]21", "outcome": "inactive"},
      {"smiles": "COC(=O)C[C@H]1CC[C@H]2[C@H](COc3ccc(NC(=O)c4cscn4)cc3C(=O)N2C)O1", "outcome": "inactive"},
      {"smiles": "COCC(=O)N1[C@H](CO)[C@@H](c2ccccc2)[C@H]1CN(C)C(=O)c1ccncc1", "outcome": "inactive"},
      {"smiles": "O=C(Nc1ccc(F)cc1)N1C[C@@H]2[C@H](c3ccccc31)[C@H](CO)N2C(=O)Cc1ccccc1", "outcome": "inactive"},
      {"smiles": "CCn1nnnc1SCC(=O)Nc1nnc(C(C)C)s1", "outcome": "inactive"},
      {"smiles": "CCCCNC(=O)Nc1nnc(-c2ccc(OCC)cc2)o1", "outcome": "inactive"},
      {"smiles": "O=C(N/N=C/c1ccco1)c1cccc(N2CCCC2=O)c1", "outcome": "inactive"},
      {"smiles": "Cc1cc(C(=O)Nc2ccc3c(c2)C(=O)N(C)[C@H]2CC[C@H](CC(=O)N[C@@H](C)c4ccccc4)O[C@H]2CO3)no1", "outcome": "inactive"},
      {"smiles": "CCCNC(=O)C[C@@H]1CC[C@@H]2[C@@H](COc3ccc(NS(=O)(=O)c4ccccc4C)cc3C(=O)N2C)O1", "outcome": "inactive"},
      {"smiles": "Cc1ccc(NCC(=O)c2ccccc2)cc1Cl", "outcome": "inactive"},
      {"smiles": "C[C@H](CO)N1C[C@H](C)[C@@H](CN(C)CC2CCCCC2)OCCCC[C@H](C)Oc2ccc(NC(=O)Nc3cccc4ccccc34)cc2C1=O", "outcome": "inactive"},
      {"smiles": "COc1ccc(NC(=O)COC(=O)CCCc2c[nH]c3ccccc23)cc1", "outcome": "inactive"},
      {"smiles": "Cc1cc(C)cc(OCC(O)CN2CCC(CN3C(=O)c4cccc5cccc(c45)C3=O)CC2)c1", "note": "(stereo unspecified)", "outcome": "inactive"},
      {"smiles": "Cc1ccc(OCC(O)Cn2c(=N)n(Cc3ccccc3)c3ccccc32)cc1", "note": "(stereo unspecified)", "outcome": "inactive"},
      {"smiles": "COC(=O)C[C@H]1CC[C@@H]2[C@@H](COc3ccc(NC(=O)c4ccc(F)c(F)c4)cc3C(=O)N2C)O1", "outcome": "inactive"},
      {"smiles": "CCCC(=O)Nc1ccc2c(c1)C(=O)N(C)[C@@H]1CC[C@@H](CC(=O)NCC(F)(F)F)O[C@H]1CO2", "outcome": "inactive"},
      {"smiles": "COc1cccc(NC(=O)C[C@@H]2CC[C@@H]3[C@@H](COc4ccc(NS(=O)(=O)c5cccc(F)c5)cc4C(=O)N3C)O2)c1", "outcome": "inactive"},
      {"smiles": "CN(C)CCCNC(=O)C[C@@H]1CC[C@H]2[C@H](COc3ccc(NC(=O)c4cccc(F)c4)cc3C(=O)N2C)O1", "outcome": "inactive"},
      {"smiles": "CN(C)CCCNC(=O)C[C@@H]1CC[C@H]2[C@@H](COc3ccc(NC(=O)c4cccc(F)c4)cc3C(=O)N2C)O1", "outcome": "inactive"},
      {"smiles": "C[C@H]1CN([C@@H](C)CO)S(=O)(=O)c2ccc(C3=CCCC3)cc2O[C@H]1CN(C)Cc1cccnc1", "outcome": "inactive"},
      {"smiles": "C[C@@H]1CN([C@H](C)CO)S(=O)(=O)c2ccc(C3=CCCC3)cc2O[C@@H]1CN(C)C(=O)c1ccc(F)cc1", "outcome": "inactive"},
      {"smiles": "C/C=C/c1ccc([C@H]2[C@@H](CO)N(C(=O)CC)[C@H]2CNC(=O)CC)cc1", "outcome": "inactive"}
    ]}
  ]
}
